From PubChem
RORg inh – qHTS for inhibitors of ROR gamma transcriptional activity | Drosophila S2 Gal4-RORgamma UAS-luciferase reporter, 20 h | AID 2551, 2010 | Potency, µM (series often up to 53.6 µM), inactives show top-dose activity change, negative = inhibition, actives largely listed as inhibitors | Nuclear receptor ROR-gamma (Mus musculus), P51450 | actives 5.4% (n = 310,000); note: potency is the fitted concentration of half-maximal effect; % is set by controls: 0 for no effect and ±100 for the full control effect; nearly all actives have a fitted effect of over 60% in size
Target sequence (P51450 whole entry, looked up, the tested form may be a part): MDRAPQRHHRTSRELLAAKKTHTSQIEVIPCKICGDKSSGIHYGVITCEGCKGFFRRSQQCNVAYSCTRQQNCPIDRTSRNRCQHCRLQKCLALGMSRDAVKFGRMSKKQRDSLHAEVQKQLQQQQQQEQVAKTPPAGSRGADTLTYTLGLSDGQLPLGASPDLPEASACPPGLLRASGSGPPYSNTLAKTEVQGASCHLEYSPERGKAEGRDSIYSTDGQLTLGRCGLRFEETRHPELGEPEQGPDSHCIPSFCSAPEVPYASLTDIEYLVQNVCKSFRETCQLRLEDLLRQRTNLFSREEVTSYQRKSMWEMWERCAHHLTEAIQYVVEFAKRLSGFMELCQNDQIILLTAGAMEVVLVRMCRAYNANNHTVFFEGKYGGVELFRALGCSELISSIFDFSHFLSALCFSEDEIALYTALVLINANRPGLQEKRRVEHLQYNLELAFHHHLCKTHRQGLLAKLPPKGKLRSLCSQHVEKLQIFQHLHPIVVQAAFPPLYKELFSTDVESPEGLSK
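Stable Schneider cell line, Gal4 DNA-binding domain fused to ROR gamma, UAS-luciferase. Cmpd 1 hr RT → CuSO4 700 uM final → 20 hr RT → luciferase reagent 10 min → luminescence.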
SW480 rereplic – A quantitative high throughput screen for small molecules that induce DNA re-replication in SW480 colon adenocarcinoma cells. SW480 DNA re-replication, Hoechst DNA content imaging, 48 h. Potency, µM (titrated, usually from 46.1 µM), for the others: top-dose re-replication activation, usual class: activators. actives 1.8% (n = 340,000); note: potency is the fitted concentration of half-maximal effect; % of control where 0% means no effect; nearly all actives have a fitted effect of over 55% in size
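Image-based DNA-content assay: after two days of treatment, nuclei were labelled with the DNA dye Hoechst and imaged, and hits were compounds raising the count of nuclei showing high fluorescence intensity.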
Chronic BCR inh – qHTS Assay to Find Inhibitors of Chronic Active B-Cell Receptor Signaling; actives 0.05% (n = 340,000); AID 493014, 2011; Potency, µM (titrated, usually from 46.1 µM), for inactives: at the top dose activity change, negative = inhibition, most hits filed as inhibitors; ABC-DLBCL IkBa-CBG/CBR reporter, luminescence ratio, 4 h; active = well fitted inhibition curve with a large enough effect in the signal ratio, with a control signal flat, not every such curve was filed as active; inconclusive = small, poorly fitted or top-dose-only effect, or effect the other way, or a change in a side signal; the % refers to the signal ratio;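 note: potency is the fitted concentration of half-maximal effect; plate controls were basal doxycycline-induced cells for no effect and cells given 10 µM MG132 for full effect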
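Concentration-response series (up to 46 uM) were applied to TMD8 dual-reporter cells for 4 h at 37C with doxycycline. Green/red ratio, after filter-overlap correction, defined %Activity; red signal alone was normalised to basal cells and zero luminescence.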
MCF10A rereplic – A quantitative high throughput screen for small molecules that induce DNA re-replication in MCF 10a normal breast cells; MCF 10A DNA re-replication, Hoechst nuclear intensity, 48 h; Potency, µM (series often up to 46.1 µM), without a hit: top-dose activity, positive = re-replication, actives largely listed as activators; actives 2.9% (n = 350,000); AID 624296, 2012; note: potency is the fitted concentration of half-maximal effect; % of control where 0% means no effect; nearly all actives have a fitted effect of over 50% in size
VP16 counter – VP16 counterscreen qHTS for inhibitors of ROR gamma transcriptional activity | actives 3.5% (n = 310,000) | Drosophila S2 Gal4-VP16 UAS-luciferase, luminescence, 20 h | AID 2546, 2010 | Potency, µM (highest dose often 53.6 µM), inactives show top-dose activity, negative = inhibition, actives largely listed as inhibitors;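 note: Gal4-VP16 expression switched on by copper sulfate through the metallothionein promoter; potency is the fitted concentration of half-maximal effect; % is set by controls: 0 for no effect and ±100 for the full control effect; nearly all actives have a fitted effect of over 50% in size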
Giardia killer – Small Molecules that selectively kill Giardia lamblia: qHTS; Giardia lamblia trophozoite viability; activity change, % at 7.66 µM, hits read low; actives 0.15% (n = 340,000); in the data active = activity change below about -80%; inconclusive = between about -30% and that limit;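 note: parasites exposed to compound for two days anaerobically before the ATP read; % is set by controls: 0 for no effect and ±100 for the full control effect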
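Killing of trophozoites was scored by loss of ATP luminescence after a 48 hrs anaerobic exposure to compounds at 37 deg C, using 100 cells per well.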
* marks the source's active call; other numbers are inactive results; ? = inconclusive; / = no result shown; [ ] = dose if it differs, or a comment. Most compounds without a hit are left out; they make up all but 8.3% or so of the library. Unless noted, calls come from the whole dose curve; as a rule, active = well fitted curve in the direction sought with a large enough effect; inconclusive = small, poorly fitted or top-dose-only effect, or another doubt; inactive = no such curve, though single readings can be large; an effect the other way counts as inactive or inconclusive.

SMILES | RORg inh | SW480 rereplic | Chronic BCR inh | MCF10A rereplic | VP16 counter | Giardia killer
CC1=CC=CC2=NC(=O)CC(C)(C(=O)N(CC(=O)NC3CCCC3)c3ccc(F)cc3)N12 (centres undefined) | -4% | -1% | 0% | -2% | -5% | -14
CN(CC1COc2ccccc2O1)C(=S)Nc1ccccc1 (centres undefined) | / | 0% | / | 9% | / | -8
N#CCCn1cc(C(=O)Nc2ccccc2Br)c(-c2cc3ccccc3o2)n1 | ? | ? | -4% | ? | 7.9µM* | -4
Cc1ccc(-c2nc(CS(=O)CC(=O)NC3CC3)c(C)o2)cc1 (centres undefined) | -9% | -2% | -1% | 21µM* | 3% | -24
CC1CCN(C(=O)c2ccc(CSc3nc4ccncc4n3Cc3ccc(F)cc3)cc2)CC1 | 36% | 0% | -9% | 24% | -9% | 22
O=c1/c(=C\c2ccc(O)cc2)sc2n1C(c1ccccc1)C(c1ccccc1)=NN=2 (centres undefined) | ? | ? | ? | 7.3µM* | -11% | 4
CC1(CCc2ccccc2)NC(=S)N(c2ccccc2)N1 (centres undefined) | ? | 4% | 5% | 19% | 20µM* | -7
COc1ccc(NC(=O)CN(C)C(=O)CNC(=O)c2cccs2)cc1 | / | -7% | 1% | 1% | / | -18
CCn1c2ccc(C)cc2c2n[nH]c(=S)nc21 | -42%[1.91 µM] | -7% | -3% | -11% | 3.2µM* | 2
CS(=O)(=O)Nc1cccc(-c2nc(Nc3ccncc3)c3ccccc3n2)c1 | ? | / | / | / | 6% | /
COc1ccc(N2CCN(c3ccc(S(=O)(=O)N(C(C)C)C(C)C)cn3)CC2)cc1 | ? | -12% | 1% | 8% | -1% | 6
Cc1nnc(NC(=O)c2cc(S(=O)(=O)N3CCCCC3)ccc2Cl)s1 | -20% | 26% | ? | 22% | 2% | -6
O=C(NC(=S)Nc1nc(-c2ccc(Br)cc2)cs1)c1cccnc1 | 1.1µM* | -1% | ? | -7% | ? | 7
CCN1C(=O)[C@@H]2[C@@H](c3ccc(SC4CCCCC4)c(OC)c3)N3CCCC[C@@]3(C(=O)OC)[C@@H]2C1=O | / | 4% | 1% | 16% | / | -27
CCCCCCCC(=O)C(C)C(=O)N(C)[C@H](Cc1ccc(OC)cc1)C(=O)N(C)[C@H](C(N)=O)C(C)C (some centres undefined) | / | ? | -5% | -33% | / | 14
CNC(=O)NC(=O)C(NC1CCCc2ccccc21)c1ccccc1 (centres undefined) | -13% | ? | ? | ? | 11% | -7
COC(=O)CCC(=O)Nc1ccc(Cl)c(Cl)c1 | 25% | -3% | 6% | 4% | 6% | 7
CCc1c(C(=O)N/N=C/c2sccc2C)nnn1-c1nonc1N | 10µM* | -9% | ? | -9% | 10µM* | -7
Cc1ccc(CNC(=O)c2cc3c(=O)n4ccccc4nc3n(Cc3ccco3)c2=N)cc1 | 3.2µM* | 16µM* | ? | 7.9µM* | 2.8µM* | 2
COc1ccc2oc(C(=O)OCC(=O)NC(=O)c3ccccc3)c(C)c2c1 | 9% | -3% | ? | 6% | -7% | -9
CC(=O)/C(=N\Nc1ccccc1Cl)Sc1cccc2cccnc12 | 2.8µM* | ? | -1% | ? | 4.5µM* | 7
CNC(=O)C(=O)NCC1OCCCN1S(=O)(=O)c1ccc(F)cc1C (centres undefined) | 2% | -22% | 0% | 2% | -2% | -10
O=[N+]([O-])c1cccc(S(=O)(=O)NCc2ccncc2)c1 | 23% | -2% | -13% | -8% | 10µM* | 10
